Bioassay records: PubChem BioAssay, The Scripps Research Institute Molecular Screening Center
An excerpt weighted towards active compounds, which were near 1.6% of everything screened.
MOR-DOR inv ag: inverse agonist of human OPRM1-OPRD1 heterodimerization; P35372+P41143; 340,000 tested, 0.21% active; cell-based MOR-DOR heterodimer luminescence, inverse agonism; inhibition, % at 9.3 µM; in the data active means inhibition above about 22%, passing the limit was not always enough
HTR2A ag: activates the mouse 5-HT2A serotonin receptor; CHO-K1 mHTR2A beta-arrestin complementation, luminescence; percent of 30 µM serotonin response; activation, % at 7.6 µM; 360,000 tested, 0.66% active; AID 624169;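 active means activation above a run cutoff, the mean activation of all tested compounds plus 3 SD, cut at about 14% in these data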
Target sequence (P35363 whole entry, looked up): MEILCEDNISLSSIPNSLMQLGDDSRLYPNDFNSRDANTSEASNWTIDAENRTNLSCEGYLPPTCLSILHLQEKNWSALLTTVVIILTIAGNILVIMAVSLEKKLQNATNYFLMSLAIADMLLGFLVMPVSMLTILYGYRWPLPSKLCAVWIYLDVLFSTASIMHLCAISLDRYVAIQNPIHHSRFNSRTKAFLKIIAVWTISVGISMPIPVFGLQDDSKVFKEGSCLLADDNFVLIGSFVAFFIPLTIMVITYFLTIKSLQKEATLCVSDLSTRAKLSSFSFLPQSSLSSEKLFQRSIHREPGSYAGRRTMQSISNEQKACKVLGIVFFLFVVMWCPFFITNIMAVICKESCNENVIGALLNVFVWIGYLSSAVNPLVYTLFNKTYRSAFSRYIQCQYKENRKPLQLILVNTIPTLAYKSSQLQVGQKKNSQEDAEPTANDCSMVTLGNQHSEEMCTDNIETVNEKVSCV
OPRM1-OPRD1 ag: OPRM1-OPRD1 heterodimerization agonism; P35372+P41143; cells, luminescence; activation, % at 9.3 µM; 340,000 tested, 0.3% active; in the data active means activation above about 18%
HTR5A inv ag: inverse agonist of human HTR5A in OPRM1-OPRD1 counter-screen; 340,000 tested, 0.083% active; inhibition, % at 9.3 µM; P47898; HTR5A cell line, luminescence, inverse agonism; AID 504634; in the data active means inhibition mostly above about 23%, no sharp cut-off; inactive means mostly below about 18%
HTR5A ag: HTR5A agonism, opioid heterodimer counter-screen | P47898 | HTR5A agonist assay, luminescence, cell-based | activation, % at 9.3 µM | 340,000 tested, 0.61% active | AID 504692; in the data active means activation mostly above about 9.5%, no sharp cut-off; inactive means mostly below about 7.6%
MOR ag counter: counter-screen for mouse HTR2A agonists: human mu opioid receptor agonists | U2OS OPRM1 beta-arrestin PathHunter, luminescence; DMSO 0%, DAMGO 9.3 µM 100% | activation, % at 9.3 µM | 2,300 tested, 5.3% active | shares compounds with HTR2A ag;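 active means mean activation above the mean of DMSO-only wells plus 3 SD, cut at about 0.5% in these data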
HTR2A ag conf: confirmation of mouse HTR2A serotonin receptor agonists; shares compounds with HTR2A ag; CHO-K1 PathHunter beta-arrestin recruitment, luminescence; DMSO 0%, 30 µM serotonin 100%; activation, % at 7.6 µM; 2,300 tested, 19% active;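 active means mean activation across triplicates above the hit threshold derived in the original primary screen, cut at about 15% in these data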
Each line names hits and unclear results; the compound was inactive in the other large screens (follow-up assays come after a bar, where shown).

O=C(NCC(=O)N1CCCCCCC1)c1cccc([N+](=O)[O-])c1	HTR2A ag 14.6 | MOR ag counter inactive | HTR2A ag conf inactive
O=C(O)C1CC=CCC1C(=O)NCCc1cccc(Cl)c1 (stereo not drawn)	HTR2A ag 24.4, HTR5A ag 12.8 | MOR ag counter inactive | HTR2A ag conf inactive
Cc1csc2c(N3CCN(C(=O)NC(C)(C)C)CC3)ncnc12	HTR2A ag 41.1 | MOR ag counter inactive | HTR2A ag conf inactive
CCCc1cc(=O)[nH]c(N2CCN(Cc3ccc4c(c3)OCO4)CC2)n1	none
COc1ccc(NC(=O)CCNS(=O)(=O)c2ccc3[nH]c(=O)oc3c2)cc1Cl	HTR2A ag 22 | MOR ag counter inactive | HTR2A ag conf inactive
O=C(Cn1cncn1)N/N=C/c1ccncc1	HTR2A ag 23.1 | MOR ag counter inactive | HTR2A ag conf inactive
C/C(=C\c1ccccc1)CN1CCN(c2ccccc2)CC1	HTR2A ag 19 | MOR ag counter inactive | HTR2A ag conf 41
COc1ccc(NS(=O)(=O)c2cc(NC(=O)c3ccc(F)cc3)ccc2OC)cc1	none
Cc1ccc(Cn2cc(CN3CC(N4CCCC4)CS3(=O)=O)nn2)cc1 (stereo not drawn)	none (no result: MOR-DOR inv ag, OPRM1-OPRD1 ag, HTR5A inv ag, HTR5A ag)
CCOC(=O)CC1(NC(=O)c2cc(COc3cccc(OC)c3)on2)CCCCC1	HTR2A ag 14.5 | MOR ag counter inactive | HTR2A ag conf inactive
Cc1ccc(C)c(N2N=C(C(=O)Nc3cccnc3)CCC2=O)c1	HTR2A ag 15 | MOR ag counter inactive | HTR2A ag conf inactive
CC(C)(C)S(=O)N1Cc2cc(CO)ccc2[C@H]1CCO (stereo partly drawn)	none (no result: MOR-DOR inv ag, OPRM1-OPRD1 ag, HTR5A inv ag, HTR5A ag)
COc1ccc(CCNC(=O)c2c(-c3ccccc3Cl)noc2C)cc1	none
C[C@H](CO)N1C[C@H](C)[C@H](CN(C)Cc2cncnc2)Oc2cc(Br)ccc2S1(=O)=O	HTR2A ag 18 (no result: MOR-DOR inv ag, OPRM1-OPRD1 ag, HTR5A inv ag, HTR5A ag) | MOR ag counter inactive | HTR2A ag conf inactive
BrC(=C\c1ccccc1)/C=N/N1CCN(Cc2ccccc2)CC1	HTR2A ag 19.7 | MOR ag counter inactive | HTR2A ag conf inactive
O=C(CCc1ccccc1)NNC(=S)NC(=O)c1ccccc1	none
CS(=O)(=O)Nc1cccc(C(=O)CC2(O)C(=O)Nc3ccccc32)c1 (stereo not drawn)	none
Cc1ccc(S(=O)(=O)N(C)CC(=O)N(C)CCOc2ccccc2)cc1	none (no result: MOR-DOR inv ag, OPRM1-OPRD1 ag, HTR5A inv ag, HTR5A ag)
COc1ccc(/C=N/Nc2cc(C)nc3ccccc23)cc1	none
CC(=O)Nc1ccc(Nc2nc(C)c([N+](=O)[O-])c(N(C)c3ccccc3)n2)cc1	HTR2A ag 25.1 | MOR ag counter inactive | HTR2A ag conf inactive
CCOC(=O)[C@]12CCCC=C1N(Cc1ccc3c(c1)OCO3)C(=O)[C@H](CC(=O)NCCc1ccccc1OC)C2	none (no result: MOR-DOR inv ag, OPRM1-OPRD1 ag, HTR5A inv ag, HTR5A ag)
C[C@]12CCC(=O)C=C1CCC1C2CC[C@@]2(C)C1CCC21OCCO1 (stereo partly drawn)	none
COc1cc(CN2C[C@@H](CO)O[C@@H](n3cnc4c(NCc5ccncc5)ncnc43)C2)cc(OC)c1OC	none (no result: MOR-DOR inv ag, OPRM1-OPRD1 ag, HTR5A inv ag, HTR5A ag)
COc1ccc(NC(=O)NCCCN2CCN(c3cc(C)ccc3C)CC2)cc1	none
O=C(CCCOc1ccc(Cl)cc1Cl)N/N=C/c1ccc(Cl)cc1	none
O=S(=O)(c1ccc2nnn(O)c2c1)N1CCCCC1	HTR2A ag 20 | MOR ag counter inactive | HTR2A ag conf inactive
Cc1oc(-c2cc(F)ccc2F)nc1CN1CCCN(C(=O)c2ccco2)CC1	none
COc1cc(C2N(c3cccc(Cl)c3)C(=O)C3CCCN32)cc(OC)c1OC (stereo not drawn)	HTR2A ag 21 | MOR ag counter inactive | HTR2A ag conf inactive
O=C(O)C1CC=CCC1C(=O)NCCc1csc(-c2ccccc2)n1 (stereo not drawn)	HTR2A ag 15.7 | MOR ag counter inactive | HTR2A ag conf inactive
CN(C)c1ccc(CNC(=O)C2(C)Cc3c(-c4cccc(C(F)(F)F)c4)ccnc3O2)cc1 (stereo not drawn)	none (no result: MOR-DOR inv ag, OPRM1-OPRD1 ag, HTR5A inv ag, HTR5A ag)
CC(C)C[C@H]1CN(CCCC[C@@H]2CNC(=O)C(=O)N2CCc2ccccc2)C(=O)C(=O)N1CCC1CCCCC1	none (no result: MOR-DOR inv ag, OPRM1-OPRD1 ag, HTR5A inv ag, HTR5A ag)
